Out of some 360,000 compounds screened, about 340 (0.094%) were called active. No stated cut-off is given here; in the data, active means inhibition above about 40%; inconclusive means no clear call, values can overlap the other calls; inactive means below that. What follows is part of a selection rich in actives, with near analogues and random picks from the rest.
test system: 7,8-diaminopelargonic acid synthase BioA (Mycobacterium tuberculosis); test: M. tuberculosis BioA enzyme inhibitors, primary screen, biochemical, plate reader, single point, HTS (AID 602481); settings: purified M. tuberculosis BioA enzyme, at 9.99 µM, active compounds read high

Question: For `CC(C)Oc1ccc(CCc2n[nH]c(=S)n2Cc2ccccc2)cc1`, which inhibition is on record?
Answer: 0.782% (inactive)

Question: Which inhibition does the source give for `Cc1cc(=O)oc2c(C)c(OC(C)C(=O)NC3CCN(Cc4ccccc4)CC3)ccc12` (stereo not given) here?
Answer: -3.72% (inactive)

Question: `CCCN1[C@H](C(=O)NCC)[C@@H](CO)[C@@H]2Cn3c(ccc(C4=CCCC4)c3=O)[C@@H]21` was tested. Which inhibition did it give?
Answer: -0.389% (inactive)

Question: With `C=C(C)CSc1nc(N)c2c3c(sc2n1)CCC3` as the compound, how does the inhibition read?
Answer: 54.5% (active)

Question: For `CCNC(=O)Nc1ccc2c(c1)C(=O)N(C)[C@@H]1CC[C@@H](CC(=O)NCCOC)O[C@@H]1CO2`, which inhibition is on record?
Answer: 0.346% (inactive)

Question: With `CC(C)Oc1ccc(Cc2n[nH]c(=S)n2Cc2ccccc2)cc1Cl` as the compound, how does the inhibition read?
Answer: 0.831% (inactive)

Question: `CC(C)C#Cc1cnc2c(c1)C(=O)N([C@@H](C)CO)C[C@@H](C)[C@@H](CN(C)C(=O)CN1CCOCC1)O2` was tested. Which inhibition did it give?
Answer: -1.21% (inactive)

Question: For `C[C@@H]1CN([C@@H](C)CO)C(=O)c2c(c3ccccc3n2C)-c2ccccc2CO[C@H]1CN(C)S(=O)(=O)c1cccs1`, which inhibition is on record?
Answer: -2.08% (inactive)

Question: How did the inhibition turn out when `CCCOc1ccc2c3c(c(=O)oc2c1OCCC)CCC3` was run?
Answer: 49.3% (active)

Question: With `C[C@@H]1CN([C@H](C)CO)C(=O)Cc2cc(NS(=O)(=O)c3ccc(F)cc3)ccc2O[C@@H]1CN(C)S(=O)(=O)c1ccc(F)cc1` as the compound, how does the inhibition read?
Answer: 4.14% (inactive)

Question: For `COc1ccc(C(=O)N(C)Cc2ccc(OC)c(OC)c2OC)cc1S(=O)(=O)N1CCOCC1`, which inhibition is on record?
Answer: -0.32% (inactive)

Question: Which inhibition does the source give for `CC(=O)c1ccc(N2Cc3ccccc3C2)cc1` here?
Answer: 10.6% (inactive)

Question: With `O=C(Cn1ncc2c3ccccc3n(Cc3ccccc3)c2c1=O)NCc1ccccn1` as the compound, how does the inhibition read?
Answer: -3.36% (inactive)

Question: With `C[C@H](CO)N1C[C@H](C)[C@@H](CN(C)S(=O)(=O)c2ccccc2)OCCCC[C@H](C)Oc2ccc(NC(=O)NC3CCCCC3)cc2C1=O` as the compound, how does the inhibition read?
Answer: -0.429% (inactive)

Question: With `CC(C)NC(=O)N(C)C[C@@H]1Oc2ccc(NC(=O)CCCCCC(=O)Nc3ccccc3N)cc2C(=O)N([C@@H](C)CO)C[C@H]1C` as the compound, how does the inhibition read?
Answer: -2.93% (inactive)

Question: For `O=c1[nH]c(N2CCN(Cc3ccc4c(c3)OCO4)CC2)nc2c1CCCC2`, which inhibition is on record?
Answer: 71.1% (active)

Question: `CN1c2ccc(-c3cccc(C#N)c3)cc2[C@@H]2[C@@H](CCN2C(=O)C2CCC2)[C@@H]1CO` was tested. Which inhibition did it give?
Answer: 1.18% (inactive)

Question: For `CCCNC(=O)C[C@@H]1CC[C@H]2[C@H](COc3ccc(NS(=O)(=O)c4ccccc4C)cc3C(=O)N2C)O1`, which inhibition is on record?
Answer: 1.74% (inactive)

Question: With `CO[C@@H](CN(C)C(=O)c1ccc2c(c1)OCO2)[C@@H](C)CN([C@H](C)CO)S(=O)(=O)c1ccccc1` as the compound, how does the inhibition read?
Answer: 3.78% (inactive)

Question: `CN1C(=O)c2cc(NS(=O)(=O)c3ccc(F)cc3)ccc2OC[C@@H]2O[C@@H](CC(=O)O)CC[C@H]21` was tested. Which inhibition did it give?
Answer: 0.387% (inactive)

Question: For `COc1ccc(S(=O)(=O)N(C)C[C@H]2OCCCC[C@H](C)Oc3ccc(NS(=O)(=O)c4c(C)noc4C)cc3C(=O)N([C@@H](C)CO)C[C@@H]2C)cc1`, which inhibition is on record?
Answer: -0.18% (inactive)

Question: `COc1ccc(-c2ccc3c(c2)[C@@H]2[C@@H](CCN2C(=O)Cc2ccccn2)[C@H](CO)N3C)cc1` was tested. Which inhibition did it give?
Answer: -0.705% (inactive)

Question: How did the inhibition turn out when `O=C(C[C@H]1CC[C@H](NC(=O)c2ccc3c(c2)OCO3)[C@H](CO)O1)NCc1ccc(Oc2ccccc2)cc1` was run?
Answer: 2.15% (inactive)

Question: How did the inhibition turn out when `CCn1c(SCc2cccc(C(=O)O)c2)nnc1-c1ccc(Cl)cc1` was run?
Answer: 1.6% (inactive)

Question: Which inhibition does the source give for `COc1cccc(S(=O)(=O)N[C@H]2C=C[C@H](CC(=O)NCc3ccc(Cl)cc3)O[C@@H]2CO)c1` here?
Answer: -1.44% (inactive)

From PubChem BioAssay AID602481 (Broad Institute, 2012)
